Data reported in PubChem BioAssay (NCI).
Compounds without any hit were thinned out: in the full panel of roughly 83,000, 20% have a hit.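 Note: values are percent growth. 100 is the growth of untreated cells, values between 100 and 0 indicate rising inhibition; between -100 and 0 indicates cell death.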 Calls of active or inactive are those of the source. Rule for the calls: active = growth percent below 10; inactive = the rest.

Columns and labels:
Experiment in all cases: NCI-60 one-dose screen, 48 h (100 = growth as untreated, 0 = no growth, -100 = all killed)
Conditions in all cases: 10 µM unless noted
BT-549 breast = test system: BT-549 breast
MDA-MB-435 melanoma = test system: MDA-MB-435 melanoma
SW-620 colon = test system: SW-620 colon
MCF7 breast = test system: MCF7 breast
HCT-116 colon = test system: HCT-116 colon
HCC-2998 colon = test system: HCC-2998 colon
KM12 colon = test system: KM12 colon

Measured: growth

O=C1[C@H]2Cc3c([nH]c4ccccc34)[C@H](c3ccc(Cl)cc3)N2C(=O)CN1C1CCN(CC2CCCCC2)CC1
active: HCT-116 colon 5.7%
inactive: BT-549 breast 70.8% | MDA-MB-435 melanoma 62.3% | SW-620 colon 72.5% | MCF7 breast 16.2% | HCC-2998 colon 53.4% | KM12 colon 62%

CC/C(=C(/c1ccc(Cl)cc1)c1ccc(OCCN)cc1)c1ccccc1
inactive: BT-549 breast 129% | MDA-MB-435 melanoma 96.7% | SW-620 colon 16.5% | MCF7 breast 54.9% | HCT-116 colon 56% | HCC-2998 colon 83.7% | KM12 colon 84.7%

CCCC[n+]1ccc(SCC(=O)n2ccc3ccccc32)c2ccccc21
inactive: MDA-MB-435 melanoma 101% | SW-620 colon 102% | MCF7 breast 83% | HCT-116 colon 93.1% | KM12 colon 92.5%

Cc1ccc(CSC2=C(Cl)CN(c3ccc(Cl)cc3)C2=O)cc1
inactive: BT-549 breast 110% | MDA-MB-435 melanoma 103% | SW-620 colon 108% | MCF7 breast 79.1% | HCT-116 colon 98.5% | HCC-2998 colon 105% | KM12 colon 106%

CCN(CC)CCOc1ccc(C(=C(C)Cc2ccc(OC)cc2)c2ccc(OCCN(CC)CC)cc2)cc1
inactive: HCT-116 colon 16.3% | HCC-2998 colon 44.8% | KM12 colon 48.6%
active: MDA-MB-435 melanoma -66.1% | MCF7 breast -33.8%

C#CCOc1ccc(-c2csc(NC(=O)C=C)n2)cc1NS(=O)(=O)c1cccc2c(N(C)C)cccc12
inactive: BT-549 breast 58.6% | MDA-MB-435 melanoma 14.7% | SW-620 colon 10.3% | HCC-2998 colon 78.4% | KM12 colon 63.1%
active: MCF7 breast 4.46% | HCT-116 colon -72.2%

CCCCCCOC(=O)c1cc(-c2ccc(F)cc2)nc2ccccc12
inactive: BT-549 breast 103% | MDA-MB-435 melanoma 99.9% | MCF7 breast 91.5% | HCT-116 colon 93.3% | HCC-2998 colon 106% | KM12 colon 96.1%

Fc1ccc(-c2cn3c(-c4c[nH]c5ccc(Br)cc45)csc3n2)cc1
inactive: MDA-MB-435 melanoma 83.1% | SW-620 colon 81.4% | MCF7 breast 60.9% | HCT-116 colon 73.8% | HCC-2998 colon 100% | KM12 colon 66.5%

CCc1cccc2c3c(sc12)C(c1ccc(F)cc1)C(C#N)=C(/N=C/c1ccc(Cl)cc1)O3 (stereo not drawn)
active: BT-549 breast 2.79% | MDA-MB-435 melanoma -5.71%
inactive: SW-620 colon 37.6% | MCF7 breast 14% | HCT-116 colon 11.4% | HCC-2998 colon 10.3% | KM12 colon 16.1%

COc1ccc(OC)c(NC(=O)CCCCCCNC(=O)C(O)(O)C(F)(F)F)c1
active: SW-620 colon 6.62% | HCT-116 colon 7.1%
inactive: BT-549 breast 76.8% | MDA-MB-435 melanoma 30.1% | MCF7 breast 36.9% | HCC-2998 colon 51.5% | KM12 colon 43.5%

COc1ccc(C2CC(c3cccc(OCCCCOc4cccc(C5=NOC(c6ccc(OC)cc6)C5)c4)c3)=NO2)cc1 (stereo not drawn)
active: HCT-116 colon -21.9%
inactive: BT-549 breast 113% | MDA-MB-435 melanoma 105% | SW-620 colon 32.9% | MCF7 breast 15% | HCC-2998 colon 101% | KM12 colon 76.2%

Cc1ccc(NC(=O)/C=C/c2ccc(OCCCOc3ccc4c(C)cc(=O)oc4c3)cc2)cc1
inactive: BT-549 breast 98.7% | MDA-MB-435 melanoma 77.1% | SW-620 colon 83.5% | MCF7 breast 73.4% | HCT-116 colon 78.9% | HCC-2998 colon 80.5% | KM12 colon 84.8%

COc1cc2oc(-c3cccc(NC(=O)c4cccc([N+](=O)[O-])c4)c3)cc(=O)c2c(OC)c1OC
inactive: BT-549 breast 59.8% | MDA-MB-435 melanoma 53.3% | SW-620 colon 70.9% | MCF7 breast 42.9% | HCT-116 colon 33.5% | HCC-2998 colon 93.6% | KM12 colon 76.4%

CC(=C(c1ccc(OCCCN(C)C)cc1)c1ccc(OCCCN(C)C)cc1)c1ccc(Cl)cc1
inactive: BT-549 breast 109% | MDA-MB-435 melanoma 89.3% | SW-620 colon 87.8% | MCF7 breast 37.9% | HCT-116 colon 64.6% | HCC-2998 colon 81.7% | KM12 colon 84.2%

CC(C)(C)Nc1nc2c(OCCc3ccccc3)cccn2c1-c1cccc(Oc2ccccc2)c1
active: BT-549 breast -11% | MCF7 breast 4.96% | HCT-116 colon 4.13%
inactive: MDA-MB-435 melanoma 19.9% | SW-620 colon 23.5% | HCC-2998 colon 21.3% | KM12 colon 14%

Cc1cc(NS(=O)(=O)c2ccc(NC(=O)CSc3nc4ccccc4c(=O)n3-c3ccccc3)cc2)no1
inactive: BT-549 breast 97.1% | MDA-MB-435 melanoma 98% | SW-620 colon 98.9% | MCF7 breast 91.4% | HCT-116 colon 94.6% | HCC-2998 colon 96.9% | KM12 colon 94.5%

CNC(=O)c1cc(Oc2ccc3c(c2)sc2nc(-c4ccc(N(C)C)cc4)cn23)ccn1
inactive: BT-549 breast 36.5% | SW-620 colon 27.9% | MCF7 breast 11.2% | KM12 colon 23.2%
active: MDA-MB-435 melanoma -37.8% | HCT-116 colon 8.11% | HCC-2998 colon 0.825%
